Screening results from PubChem.
Sfp PPTase inh – blocks B. subtilis Sfp PPTase activity. Q9F4F7. Biochemical Sfp PPTase activity, qHTS. Potency, µM, without a hit: largest response in the series, negative = inhibition, most hits filed as inhibitors. 310,000 tested, 3.5% active. AID 1490;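 note: the enzyme is Sfp with the accession as filed and its product quenches rhodamine fluorescence; 0% = enzyme reaction without inhibitor and -100% = no enzyme wells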
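Reaction rates are the 30-min fluorescence difference (ex 525, em 598 nm) in wells containing 15 nM Sfp, 5 uM rhodamine-CoA and 12.5 uM BHQ-2-YbbR at pH 7.6 with 10 mM MgCl2.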
HP1b chromo inh – HP1-beta chromodomain-methylated histone interaction inhibition; Potency, µM (series often up to 114 µM), for the others: top-dose activity change, negative = inhibition, usual class: inhibitors; AlphaScreen HP1-beta / biotin-H3K9me3 peptide binding; 390,000 tested, 0.56% active; P83916; note: nearly all actives have a fitted effect of over 70% in size
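AlphaScreen: HP1-beta (50 nM) preformed 30 min with biotin-H3(1-18)K9me3 peptide (50 nM) in PBS pH 7.4, 0.01% Tween-20. Compound added for 30 min at RT, then streptavidin donor/nickel chelate acceptor beads (10 ug/mL) for 30 min.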
L3MBTL1 inh – L3MBTL1 (human) inhibition | Q9Y468 | AlphaScreen L3MBTL1–H3K9me1 peptide binding | Potency, µM (doses to about 57.1 µM), for the others: top-dose activity, negative = inhibition, most hits filed as inhibitors | 230,000 tested, 0.66% active; note: % is set by controls: 0 for no effect and ±100 for the full control effect; nearly all actives have a fitted effect of over 60% in size
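First, the protein-peptide complex forms for 30 min at room temperature (L3MBTL1 50 nM, biotinylated H3K9me1 peptide 75 nM). Next, compounds are pin-transferred and incubated 30 min. Finally, AlphaScreen beads are added and read after 30 min.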
G9a inh – inhibitors of human histone lysine methyltransferase G9a. G9a H3K9 monomethylation, AlphaScreen, 2 h. Potency, µM (doses to about 102 µM), inactives show top-dose activity, negative = inhibition, usual class: inhibitors. 350,000 tested, 8.8% active; note: % is set by controls: 0 for no effect and ±100 for the full control effect; nearly all actives have a fitted effect of over 75% in size
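Using a bead-based AlphaScreen, monomethylated H3K9 product from 2 h room-temperature reactions (G9a 20 nM, peptide 500 nM, SAM 20 uM) was detected with 0.5 ug/mL rabbit anti-H3K9me1 antibody.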
BAZ2B inh – blocks human BAZ2B; Q9UIF8; Potency, µM (titrated, usually from 114 µM), inactives show top-dose activity change, negative = inhibition, most hits filed as inhibitors; 360,000 tested, 4.4% active; AID 504333; AlphaScreen BAZ2B-H3K14Ac peptide displacement; note: % is set by controls: 0 for no effect and ±100 for the full control effect; nearly all actives have a fitted effect of over 60% in size
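Compounds, titrated to a top concentration of 110 uM, were incubated 30 min at room temperature with preformed BAZ2B/acetyl-K14 H3 peptide complex (50 nM each). Proximity signal was measured by AlphaScreen after 20 min with beads.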
JMJD2A Tudor inh – blocks the human JMJD2A Tudor domain; O75164; AlphaScreen JMJD2A-Tudor / H3K4me3 peptide binding; Potency, µM (highest dose often 114 µM), inactives show at the highest dose activity change, negative = inhibition, most hits filed as inhibitors; 390,000 tested, 4.4% active; AID 504339; note: % is set by controls: 0 for no effect and ±100 for the full control effect; nearly all actives have a fitted effect of over 50% in size
Target sequence (O75164 whole entry, looked up, the tested form may be a part): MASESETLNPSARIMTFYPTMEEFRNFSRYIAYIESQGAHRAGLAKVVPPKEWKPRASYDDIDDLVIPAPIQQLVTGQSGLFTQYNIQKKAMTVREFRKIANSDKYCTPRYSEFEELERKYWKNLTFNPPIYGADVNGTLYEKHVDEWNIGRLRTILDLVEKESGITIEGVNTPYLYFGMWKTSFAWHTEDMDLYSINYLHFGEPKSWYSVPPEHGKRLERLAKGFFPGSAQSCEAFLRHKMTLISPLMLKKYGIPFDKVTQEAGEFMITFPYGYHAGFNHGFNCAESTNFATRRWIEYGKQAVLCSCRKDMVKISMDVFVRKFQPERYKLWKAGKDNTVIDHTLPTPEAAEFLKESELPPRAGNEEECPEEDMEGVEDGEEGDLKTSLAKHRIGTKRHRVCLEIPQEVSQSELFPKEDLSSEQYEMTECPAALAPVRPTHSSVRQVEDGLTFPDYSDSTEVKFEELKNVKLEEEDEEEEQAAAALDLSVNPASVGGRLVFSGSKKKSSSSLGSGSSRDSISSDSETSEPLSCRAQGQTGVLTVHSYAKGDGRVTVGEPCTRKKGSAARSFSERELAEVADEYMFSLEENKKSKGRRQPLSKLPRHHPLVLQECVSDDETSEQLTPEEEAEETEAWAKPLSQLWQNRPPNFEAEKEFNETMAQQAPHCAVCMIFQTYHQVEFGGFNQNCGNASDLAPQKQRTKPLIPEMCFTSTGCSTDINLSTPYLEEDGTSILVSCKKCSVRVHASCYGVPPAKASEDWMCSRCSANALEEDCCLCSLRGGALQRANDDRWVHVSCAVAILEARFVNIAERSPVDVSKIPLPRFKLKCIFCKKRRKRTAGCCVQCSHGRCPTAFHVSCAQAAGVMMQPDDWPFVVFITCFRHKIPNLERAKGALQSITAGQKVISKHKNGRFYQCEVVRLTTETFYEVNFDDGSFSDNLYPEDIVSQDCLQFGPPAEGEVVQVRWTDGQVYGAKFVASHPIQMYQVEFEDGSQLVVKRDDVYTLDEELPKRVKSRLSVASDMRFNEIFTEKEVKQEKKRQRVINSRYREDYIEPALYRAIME
The depositor's hits bear a star; [ ] = another dose, or the depositor's remark. Hits are enriched below; roughly 12% of the tested compounds scored in any of these assays. Calls come from the whole dose curve; as a rule, active = well fitted curve in the direction sought with a large enough effect; inconclusive = small, poorly fitted or top-dose-only effect, or another doubt; inactive = no such curve, though single readings can be large; an effect the other way counts as inactive or inconclusive. Potency is the fitted concentration of half-maximal effect.

Results for COc1ccc(N(Cc2cccs2)C(=O)c2ccccc2C)cc1 ?
HP1b chromo inh: 44%; G9a inh: 1%[59 µM]; BAZ2B inh: 13%; JMJD2A Tudor inh: 20%

What do the screens show for `CN(Cc1ccccc1)C(=O)c1cccc(N2C(=O)C3CC=CCC3C2=O)c1` (stereo unspecified)?
Sfp PPTase inh: 3%; HP1b chromo inh: 50%; G9a inh: -7%[2.33 µM]; BAZ2B inh: 1%; JMJD2A Tudor inh: 4%

How did CC1CCCC(C)N1CC(O)COCC1COc2ccccc2O1 (stereo unspecified) do in these assays?
Sfp PPTase inh: 8%; HP1b chromo inh: 40%; L3MBTL1 inh: 2%; G9a inh: 14%; BAZ2B inh: -18%[57.1 µM]; JMJD2A Tudor inh: -6%

Results for O=C(COC(=O)c1cccc(S(=O)(=O)N2CCc3ccccc3C2)c1)NCc1ccco1 ?
Sfp PPTase inh: inconclusive; HP1b chromo inh: 26%; G9a inh: inconclusive; BAZ2B inh: 50µM*; JMJD2A Tudor inh: 4%

What do the screens show for `CCn1c2c(c(=O)n3ncc(C(=O)Nc4ccc(OC(F)(F)F)cc4)c13)CN(Cc1ccc(OC)cc1)CC2`?
HP1b chromo inh: 22%[57 µM]; G9a inh: 13µM*; BAZ2B inh: -5%; JMJD2A Tudor inh: -11%

Results for COc1ccc(-c2nnc3sc(-c4ccco4)nn23)cc1OC ?
Sfp PPTase inh: -18%; HP1b chromo inh: 32%; G9a inh: inconclusive; BAZ2B inh: -12%; JMJD2A Tudor inh: -13%

Results for Cc1cccc(Cn2c(=O)n(Cc3ccccc3)c(=O)c3sc4ccccc4c32)c1 ?
HP1b chromo inh: 24%; G9a inh: 1%[59 µM]; BAZ2B inh: 1%; JMJD2A Tudor inh: 4%

What do the screens show for `Cc1ccc([N+](=O)[O-])cc1S(=O)(=O)Nc1cccc(-c2ccc(N3CCCC3)nn2)c1`?
HP1b chromo inh: 2%; L3MBTL1 inh: -9%; G9a inh: 14µM*; BAZ2B inh: inconclusive; JMJD2A Tudor inh: -28%

Results for Fc1ccc(-c2csc(NC3=NCCC3)n2)cc1 ?
Sfp PPTase inh: -18%; HP1b chromo inh: 21%; L3MBTL1 inh: -11%; G9a inh: inconclusive; JMJD2A Tudor inh: -20%

Results for CCOc1ccc(Br)cc1S(=O)(=O)Nc1ccc(N2CCOCC2)cc1 ?
Sfp PPTase inh: 3%; HP1b chromo inh: -7%; G9a inh: 11µM*; BAZ2B inh: inconclusive; JMJD2A Tudor inh: -18%

How did Cc1cccc(CN2CCSCC2)c1 do in these assays?
Sfp PPTase inh: -10%; HP1b chromo inh: inconclusive; L3MBTL1 inh: 0%; G9a inh: inconclusive; BAZ2B inh: inconclusive; JMJD2A Tudor inh: 20µM*

Results for CC1CCCC/C1=N\NC(=S)Nc1ccccc1 (stereo unspecified) ?
Sfp PPTase inh: inconclusive; HP1b chromo inh: 2%; L3MBTL1 inh: -9%; G9a inh: 32µM*; BAZ2B inh: inconclusive; JMJD2A Tudor inh: inconclusive

Results for CCn1c(SCC(=O)NCc2ccco2)nnc1-c1cccs1 ?
Sfp PPTase inh: 14µM*; HP1b chromo inh: 30%; L3MBTL1 inh: 0%[11.4 µM]; G9a inh: inconclusive; BAZ2B inh: inconclusive; JMJD2A Tudor inh: -18%

Results for Cc1nnc(C)c2c(C)n(-c3cccc4cccnc34)c(C)c12 ?
Sfp PPTase inh: 4%; L3MBTL1 inh: -2%; G9a inh: 71µM*; BAZ2B inh: inconclusive

How did C#CCOCCOCCOCCNc1nc(N2CCN(C(=O)[C@H](CCC(=O)O)n3cc(C(N)[C@H](C)CC)nn3)CC2)nc(N2CCN(C(=O)[C@H](Cc3cc4ccccc4[nH]3)n3cc(C(N)[C@H](C)CC)nn3)CC2)n1 (stereo partly specified) do in these assays?
Sfp PPTase inh: 4%; L3MBTL1 inh: -20%; G9a inh: -8%[12.7 µM]; BAZ2B inh: 50µM*

Results for COc1ccc(N=c2cc(-c3ccc(OC)cc3)oc3ccccc23)cc1 ?
Sfp PPTase inh: inconclusive; HP1b chromo inh: -63%; L3MBTL1 inh: inconclusive; G9a inh: 14µM*; BAZ2B inh: 28µM*; JMJD2A Tudor inh: 40µM*

Results for c1ccc(-c2oc3ncnc(NCCCn4ccnc4)c3c2-c2ccccc2)cc1 ?
Sfp PPTase inh: inconclusive; HP1b chromo inh: inconclusive; L3MBTL1 inh: -27%; G9a inh: inconclusive; BAZ2B inh: 25µM*; JMJD2A Tudor inh: 56µM*

How did Cc1c(N2C(=O)/C(=C3\C(=O)N(CC(=O)O)c4ccccc43)SC2=S)c(=O)n(-c2ccccc2)n1C do in these assays?
Sfp PPTase inh: inconclusive; HP1b chromo inh: 5%; L3MBTL1 inh: 7%; BAZ2B inh: 79µM*; JMJD2A Tudor inh: -20%

What do the screens show for `COc1ccc(CCC(=O)NCc2nc3cccnc3n2Cc2ccc(C)cc2)cc1`?
HP1b chromo inh: 24%[57 µM]; G9a inh: 11%[59 µM]; BAZ2B inh: -2%; JMJD2A Tudor inh: -9%

Results for COC(=O)c1c(NC(=O)C(C)C)sc(C(=O)N2CCOCC2)c1C ?
Sfp PPTase inh: inconclusive; HP1b chromo inh: -21%; G9a inh: 45µM*; BAZ2B inh: 5%; JMJD2A Tudor inh: -9%

What do the screens show for `CCOC(=O)c1c(C)oc2nc(C)nc(N3CCN(c4cccc(C)c4C)CC3)c12`?
HP1b chromo inh: 23%; G9a inh: inconclusive; BAZ2B inh: -26%[57.1 µM]; JMJD2A Tudor inh: -7%

How did COc1ccc(CSc2nnc3[nH]c(=O)cc(N)n23)cc1 do in these assays?
Sfp PPTase inh: inconclusive; HP1b chromo inh: 2%; L3MBTL1 inh: 5%; G9a inh: 35µM*; BAZ2B inh: -22%; JMJD2A Tudor inh: -16%[11.4 µM]

Results for COC(=O)/C(=N/Nc1cccc(C)c1)N1CCCc2ccccc21 ?
Sfp PPTase inh: -7%; HP1b chromo inh: 28%; L3MBTL1 inh: -22%; G9a inh: inconclusive; BAZ2B inh: inconclusive; JMJD2A Tudor inh: -3%

What do the screens show for `COC(=O)C1=C(C(=O)OC)[C@@H]2N(C)c3ccccc3[C@@]23C[C@@H](C(=O)OC)N(S(=O)(=O)c2ccc(OC)cc2)C3=N1`?
Sfp PPTase inh: -9%

How did O=C(O)c1cc(=O)c2c(Cl)cc(Cl)cc2[nH]1 do in these assays?
Sfp PPTase inh: inconclusive; HP1b chromo inh: 4%; G9a inh: 16%[12.7 µM]; JMJD2A Tudor inh: 50µM*
